Out of some 5,500 compounds screened, about 2,000 (36%) were called active. Not shown: some 18% with an inconclusive outcome. No stated cut-off is given here; in the data, active means normalized growth mostly below about 0.91 (no sharp cut-off); inconclusive means no clear call, values can overlap the other calls; inactive means mostly above about 0.92. Some of the results follow.
Assay: chemical genetic growth profiling, strain panel (AID 1159580);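 further: tested at 20 µM; growth read once vehicle control cultures reached saturation at 30 °C; 1 = growth at the plate median or of vehicle wells; lower values mean less growth of the strain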
Conditions: S. cerevisiae deletion strains, growth OD

Measured: normalized growth

O=[N+]([O-])c1ccc(SC2=NCCN2)c(Cl)c1
inactive: locus YAL013W, strain DEP1, active compounds read low 0.994 | locus YBR229C, strain ROT2, active compounds read low 1 | locus YDL101C, strain DUN1, active compounds read low 0.987 | locus YDR150W, strain NUM1, active compounds read low 0.985 | locus YEL061C, strain CIN8, active compounds read low 0.978 | locus YGR078C, strain PAC10, active compounds read low 0.987 | locus YHR030C, strain SLT2, active compounds read low 1.03 | locus YHR087W, strain rtc3, active compounds read low 1.01 | locus YJL187C, strain SWE1, active compounds read low 0.98 | locus YJR043C, strain POL32, active compounds read low 0.964 | locus YJR075W, strain HOC1, active compounds read low 0.952 | locus YKL190W, strain CNB1, active compounds read low 0.994 | locus YLR039C, strain RIC1, active compounds read low 1 | locus YLR058C, strain SHM2 (second series), active compounds read low 0.992 | locus YLR085C, strain ARP6, active compounds read low 0.965 | locus YLR262C, strain YPT6, active compounds read low 1 | locus YML094W, strain GIM5, active compounds read low 0.972 | locus YMR219W, strain ESC1, active compounds read low 0.977 | locus YMR263W, strain SAP30, active compounds read low 1.01 | locus YNL153C, strain GIM3, active compounds read low 1.02 | locus YNL298W, strain CLA4 (second series), active compounds read low 1.03 | locus YNL322C, strain KRE1, active compounds read low 0.984 | locus YNR030W, strain Alg12, active compounds read low 0.995 | locus YOL006C, strain TOP1, active compounds read low 1 | locus YPL055C, strain LGE1, active compounds read low 1.03 | locus YPL241C, strain CIN2, active compounds read low 0.985 | locus YPR135W, strain CTF4, active compounds read low 1.09

Source: PubChem BioAssay AID1159580 (chemical genetic matrix, 2015)
